Laboratory results reported in PubChem BioAssay (NCI).
About 79,000 compounds went through this panel and 15% of them were active in at least one assay; those are over-represented in the sample as a whole. A number with no mark means an inactive call. The source made the active and inactive calls. No stated cut-off is given here; in the data, active means growth inhibition above about 70%; inactive means the rest.

How the values were obtained:
[1] = NCI Yeast Anticancer Drug Screen. Data for the rad52 strain (AID 147);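 further: 0% = growth of vehicle-treated control cultures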; conditions: S. cerevisiae rad52 mutant growth inhibition, active compounds read high
Summary of the method: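 Read-out: growth inhibition versus vehicle-treated controls. Cells were a DNA repair-deficient yeast strain treated with compounds.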

[2] = NCI Yeast Anticancer Drug Screen. Data for the wt1 strain (AID 149);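 further: 0% = growth of vehicle-treated wt1 cultures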; conditions: S. cerevisiae wt1 strain (SPY 50644) growth inhibition, active compounds read high
Summary of the method: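 Yeast wt1 strain exposed to compounds; growth inhibition measured relative to vehicle-treated controls.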

[3] = NCI Yeast Anticancer Drug Screen. Data for the rad50EPP+ strain (AID 151);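 further: 0% = growth of vehicle-treated control cultures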; conditions: S. cerevisiae rad50 mutant strain, active compounds read high
Summary of the method: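 Growth inhibition read against vehicle controls in rad50EPP+ yeast, a strain altered in DNA damage repair, after compound exposure.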

[4] = NCI Yeast Anticancer Drug Screen. Data for the mgt1 strain (AID 153); conditions: S. cerevisiae mgt1 mutant growth inhibition, active compounds read high
Summary of the method: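 mgt1 yeast grown with test compound; read-out is growth inhibition versus vehicle-treated cultures.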

[5] = NCI Yeast Anticancer Drug Screen. Data for the rad50 strain (AID 155);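 further: 0% = growth of vehicle-only cultures of the same strain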; conditions: S. cerevisiae rad50 strain growth inhibition, active compounds read high
Summary of the method: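 Yeast carrying a defined DNA repair defect were exposed to test compounds, and growth was compared with vehicle-treated controls to give percent inhibition.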

[6] = NCI Yeast Anticancer Drug Screen. Data for the mec2-1 strain (AID 157); conditions: S. cerevisiae mec2-1 strain, active compounds read high
Summary of the method: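 Yeast mec2-1 mutant treated with compound. Readout: growth inhibition vs vehicle controls.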

[7] = NCI Yeast Anticancer Drug Screen. Data for the sgs1 mgt1 strain (AID 161);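 further: 0% = growth of cultures given vehicle only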; conditions: S. cerevisiae sgs1 mgt1 strain, active compounds read high
Summary of the method: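 Genetically altered yeast, compound exposure, growth inhibition relative to vehicle.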

[8] = NCI Yeast Anticancer Drug Screen. Data for the CLN2oe strain (AID 163);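 further: 0% = growth of vehicle-only control cultures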; conditions: S. cerevisiae CLN2oe strain, active compounds read high
Summary of the method: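 Read-out: yeast growth inhibition, expressed relative to vehicle-only controls. The strain bears an engineered cell-cycle alteration.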

[9] = NCI Yeast Anticancer Drug Screen. Data for the cln2 rad14 strain (AID 165);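 further: 0% = growth equal to vehicle treated cultures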; conditions: S. cerevisiae cln2 rad14 strain, active compounds read high
Summary of the method: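 cln2 rad14 yeast strain; compound exposure; growth inhibition read vs vehicle controls.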

[10] = NCI Yeast Anticancer Drug Screen. Data for the bub3 strain (AID 167); conditions: S. cerevisiae bub3 mutant strain, active compounds read high
Summary of the method: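 Compounds were applied to a genetically altered yeast strain carrying a cell-cycle control defect. Growth inhibition was scored against vehicle-treated controls.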

[11] = NCI Yeast Anticancer Drug Screen. Data for the mlh1 strain (AID 171);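 further: 0% = growth of vehicle-treated control cultures of the same strain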; conditions: S. cerevisiae mlh1 strain growth inhibition, active compounds read high
Summary of the method: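 Read-out: growth inhibition versus vehicle controls. Strain: engineered yeast with a defined DNA repair or cell cycle defect, compound-treated.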

[12] = NCI Yeast Anticancer Drug Screen. Data for the sgs1 strain (AID 173);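 further: 0% = growth of vehicle-only control cultures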; conditions: S. cerevisiae sgs1 mutant, active compounds read high
Summary of the method: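 Read-out: yeast growth inhibition relative to vehicle controls, following compound exposure of a strain with a defined DNA repair/cell cycle alteration.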

[13] = NCI Yeast Anticancer Drug Screen. Data for the mlh1 rad18 strain (AID 175); conditions: S. cerevisiae mlh1 rad18 strain growth inhibition, active compounds read high
Summary of the method: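 Yeast w/ defined DNA-repair lesions; compound exposure; growth vs vehicle controls → % inhibition.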

[14] = NCI Yeast Anticancer Drug Screen. Data for the rad18 strain (AID 177); conditions: S. cerevisiae rad18 mutant growth inhibition, active compounds read high
Summary of the method: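 Readout: growth inhibition vs vehicle controls. Cells: genetically altered yeast strain, DNA repair defect.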

[15] = NCI Yeast Anticancer Drug Screen. Data for the wt2 strain (AID 169);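 further: 0% = growth of vehicle-treated yeast cultures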; conditions: S. cerevisiae wt2 strain growth inhibition, active compounds read high
Summary of the method: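 Read-out: growth inhibition versus vehicle-treated control cultures after compound exposure of the yeast strain.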

[16] = at 5.0 µM (retest, dose inferred, filed as 0.5)
[17] = at 50.0 µM (retest, dose inferred, filed as 5.0)

ClCCCOc1c(Cl)cc(Cl)cc1Cl
growth inhibition ([1]; at 1.2 µM): -2%
growth inhibition ([1]; at 3.7 µM): 2%
growth inhibition ([1]; at 11.0 µM): 5%
growth inhibition ([1]; at 33.0 µM): -3%
growth inhibition ([1]; at 100.0 µM): 10%
growth inhibition ([2]; at 1.2 µM): -1%
growth inhibition ([2]; at 3.7 µM): -2%
growth inhibition ([2]; at 11.0 µM): -3%
growth inhibition ([2]; at 33.0 µM): -5%
growth inhibition ([2]; at 100.0 µM): -1%
growth inhibition ([3]; at 1.2 µM): -4%
growth inhibition ([3]; at 3.7 µM): 4%
growth inhibition ([3]; at 11.0 µM): 13%
growth inhibition ([3]; at 33.0 µM): 10%
growth inhibition ([3]; at 100.0 µM): 32%
growth inhibition ([4]; at 1.2 µM): 0%
growth inhibition ([4]; at 3.7 µM): -1%
growth inhibition ([4]; at 11.0 µM): -2%
growth inhibition ([4]; at 33.0 µM): -1%
growth inhibition ([4]; at 100.0 µM): 1%
growth inhibition ([5]; at 1.2 µM): -2%
growth inhibition ([5]; at 3.7 µM): 4%
growth inhibition [5, 16]: 1%
growth inhibition ([5]; at 11.0 µM): 5%
growth inhibition ([5]; at 33.0 µM): 0%
growth inhibition [5, 17]: 13%
growth inhibition ([5]; at 50.0 µM): -7.15%
growth inhibition ([5]; at 100.0 µM): 10%
growth inhibition ([6]; at 1.2 µM): -2%
growth inhibition ([6]; at 3.7 µM): -2%
growth inhibition [6, 16]: -27%
growth inhibition ([6]; at 11.0 µM): -2%
growth inhibition ([6]; at 33.0 µM): -1%
growth inhibition [6, 17]: -12%
growth inhibition ([6]; at 50.0 µM): 8.65%
growth inhibition ([6]; at 100.0 µM): 1%
growth inhibition [7, 16]: 17%
growth inhibition [7, 17]: 15%
growth inhibition ([7]; at 50.0 µM): -2.55%
growth inhibition ([8]; at 1.2 µM): 1%
growth inhibition ([8]; at 3.7 µM): 0%
growth inhibition ([8]; at 11.0 µM): 0%
growth inhibition ([8]; at 33.0 µM): 1%
growth inhibition ([8]; at 100.0 µM): 5%
growth inhibition [9, 16]: 16%
growth inhibition [9, 17]: 25%
growth inhibition ([9]; at 50.0 µM): 29.6%
growth inhibition ([10]; at 1.2 µM): 0%
growth inhibition ([10]; at 3.7 µM): 1%
growth inhibition [10, 16]: 14%
growth inhibition ([10]; at 11.0 µM): -2%
growth inhibition ([10]; at 33.0 µM): -1%
growth inhibition [10, 17]: 13%
growth inhibition ([10]; at 50.0 µM): 0.6%
growth inhibition ([10]; at 100.0 µM): 0%
growth inhibition ([11]; at 1.2 µM): -2%
growth inhibition ([11]; at 3.7 µM): 0%
growth inhibition ([11]; at 11.0 µM): 3%
growth inhibition ([11]; at 33.0 µM): -1%
growth inhibition ([11]; at 100.0 µM): 9%
growth inhibition ([12]; at 1.2 µM): -15%
growth inhibition ([12]; at 3.7 µM): -22%
growth inhibition ([12]; at 11.0 µM): -21%
growth inhibition ([12]; at 33.0 µM): -5%
growth inhibition ([12]; at 100.0 µM): 10%
growth inhibition [13, 16]: 15%
growth inhibition [13, 17]: 60%
growth inhibition ([13]; at 50.0 µM): 27.1%
growth inhibition ([14]; at 1.2 µM): -4%
growth inhibition ([14]; at 3.7 µM): 12%
growth inhibition ([14]; at 11.0 µM): 12%
growth inhibition ([14]; at 33.0 µM): -2%
growth inhibition ([14]; at 100.0 µM): 6%

COC(=O)C1CCCCC1C(=O)Nc1ccccc1 (stereo unspecified)
growth inhibition ([1]; at 1.2 µM): 0%
growth inhibition ([1]; at 3.7 µM): 1%
growth inhibition ([1]; at 11.0 µM): 1%
growth inhibition ([1]; at 33.0 µM): 1%
growth inhibition ([1]; at 100.0 µM): -2%
growth inhibition ([2]; at 1.2 µM): -2%
growth inhibition ([2]; at 3.7 µM): -2%
growth inhibition ([2]; at 11.0 µM): 0%
growth inhibition ([2]; at 33.0 µM): -1%
growth inhibition ([2]; at 100.0 µM): 0%
growth inhibition ([3]; at 1.2 µM): -3%
growth inhibition ([3]; at 3.7 µM): -1%
growth inhibition ([3]; at 11.0 µM): -1%
growth inhibition ([3]; at 33.0 µM): -6%
growth inhibition ([3]; at 100.0 µM): 0%
growth inhibition ([4]; at 1.2 µM): 0%
growth inhibition ([4]; at 3.7 µM): -1%
growth inhibition ([4]; at 11.0 µM): 1%
growth inhibition ([4]; at 33.0 µM): -1%
growth inhibition ([4]; at 100.0 µM): -32%
growth inhibition ([5]; at 1.2 µM): -3%
growth inhibition ([5]; at 3.7 µM): -1%
growth inhibition [5, 16]: 10%
growth inhibition ([5]; at 11.0 µM): 0%
growth inhibition ([5]; at 33.0 µM): 0%
growth inhibition [5, 17]: 2%
growth inhibition ([5]; at 50.0 µM): 20.8%
growth inhibition ([5]; at 100.0 µM): -3%
growth inhibition ([6]; at 1.2 µM): -3%
growth inhibition ([6]; at 3.7 µM): -3%
growth inhibition [6, 16]: 0%
growth inhibition ([6]; at 11.0 µM): -2%
growth inhibition ([6]; at 33.0 µM): -4%
growth inhibition [6, 17]: -2%
growth inhibition ([6]; at 50.0 µM): 10.8%
growth inhibition ([6]; at 100.0 µM): -1%
growth inhibition [7, 16]: 0%
growth inhibition [7, 17]: -26%
growth inhibition ([7]; at 50.0 µM): 15.4%
growth inhibition ([8]; at 1.2 µM): -3%
growth inhibition ([8]; at 3.7 µM): -1%
growth inhibition ([8]; at 11.0 µM): -4%
growth inhibition ([8]; at 33.0 µM): -3%
growth inhibition ([8]; at 100.0 µM): -1%
growth inhibition [9, 16]: -2%
growth inhibition [9, 17]: 6%
growth inhibition ([9]; at 50.0 µM): 62.5%
growth inhibition ([10]; at 1.2 µM): -10%
growth inhibition ([10]; at 3.7 µM): -10%
growth inhibition [10, 16]: -7%
growth inhibition ([10]; at 11.0 µM): -12%
growth inhibition ([10]; at 33.0 µM): -12%
growth inhibition [10, 17]: -9%
growth inhibition ([10]; at 50.0 µM): 74.2% (active)
growth inhibition ([10]; at 100.0 µM): -11%
growth inhibition ([15]; at 1.2 µM): -2%
growth inhibition ([15]; at 3.7 µM): -1%
growth inhibition ([15]; at 11.0 µM): -2%
growth inhibition ([15]; at 33.0 µM): -4%
growth inhibition ([15]; at 100.0 µM): -1%
growth inhibition ([11]; at 1.2 µM): 0%
growth inhibition ([11]; at 3.7 µM): 0%
growth inhibition ([11]; at 11.0 µM): 2%
growth inhibition ([11]; at 33.0 µM): 2%
growth inhibition ([11]; at 100.0 µM): 2%
growth inhibition ([12]; at 1.2 µM): -2%
growth inhibition ([12]; at 3.7 µM): -2%
growth inhibition ([12]; at 11.0 µM): 0%
growth inhibition ([12]; at 33.0 µM): 0%
growth inhibition ([12]; at 100.0 µM): 1%
growth inhibition [13, 16]: -3%
growth inhibition [13, 17]: -2%
growth inhibition ([13]; at 50.0 µM): 25.6%
growth inhibition ([14]; at 1.2 µM): -2%
growth inhibition ([14]; at 3.7 µM): -1%
growth inhibition ([14]; at 11.0 µM): -2%
growth inhibition ([14]; at 33.0 µM): -3%
growth inhibition ([14]; at 100.0 µM): -1%
